BJeLR lethal = MLPCN primary cell-based screen for lethality selective to Ras in HRASV12 cells; BJeLR (HRASV12) viability, CellTiter-Glo ATP luminescence, 48 h; inhibition, % (concentration not given with the values); actives 0.17% (n = 300,000); AID 1554, 2009; in the data active means inhibition above about 50%
SARS 3CLpro inh-1 = SARS-CoV 3CLpro protease inhibitors, primary screen, biochemical, quenched FRET; Replicase polyprotein 1ab (Severe acute respiratory syndrome coronavirus), P0C6X7; recombinant SARS-CoV 3CLpro, quenched FRET peptide cleavage; inhibition, % at 6 µM; actives 0.14% (n = 290,000); AID 1706, 2009; in the data active means inhibition above about 12%
PrPC TRFRET = inhibitors of human cell surface prion protein PrPC, primary screen, cell-based, TR-FRET | Major prion protein (Homo sapiens), P04156 | TR-FRET read-out | inhibition, % at 13.8 µM | actives 0.43% (n = 370,000) | AID 720596, 2013; in the data active means inhibition above about 24%; further: 0% = median of the test wells and 100% = reference compound wells
DUSP3 inh = VHR1 phosphatase inhibitors, primary screen, biochemical, absorbance, uHTS. actives 0.52% (n = 290,000). Dual specificity protein phosphatase 3 (Homo sapiens), P51452. inhibition, % at 13.3 µM. recombinant VHR phosphatase, pNPP absorbance; in the data active means inhibition above about 50%
Target sequence (P51452 whole entry, looked up): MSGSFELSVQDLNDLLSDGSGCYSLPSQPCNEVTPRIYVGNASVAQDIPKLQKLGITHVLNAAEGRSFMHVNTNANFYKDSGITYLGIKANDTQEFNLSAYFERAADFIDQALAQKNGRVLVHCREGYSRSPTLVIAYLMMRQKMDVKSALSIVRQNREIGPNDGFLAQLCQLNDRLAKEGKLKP
SARS 3CLpro inh-2 = confirmation of SARS coronavirus 3C-like protease inhibitors, retest, confirmation, biochemical | actives 36% (n = 380) | inhibition, % at 6 µM | QFRET protease activity assay, 3CLpro | shares compounds with SARS 3CLpro inh-1; in the data active means inhibition above about 13%
Active calls of the source: *; . = no result given. Hits are enriched below; roughly 1.1% of the tested compounds scored in any of these assays.

SMILES	BJeLR lethal	SARS 3CLpro inh-1	PrPC TRFRET	DUSP3 inh	SARS 3CLpro inh-2
Cc1snc(S(=O)(=O)/C(C#N)=N/Nc2cccc(C(F)(F)F)c2)c1C#N	-3.1	15.5*	.	31.0	2.0
CC1(C)C2CC=C(/C=N/NC(=S)Nc3cccnc3)C1C2 (stereo unspecified)	0.4	15.3*	-6.3	28.2	38.7*
NC(=O)C1CCN(c2nc(-c3ccc4c(c3)OCCCO4)cs2)CC1	.	.	10.3	.	.
CCc1ccc2c(c1)C(NC(C)=O)C(=O)N2CCN1CCOCC1 (stereo unspecified)	-1.9	13.9*	-5.8	-3.8	49.9*
CC(=O)Nc1ccc(CN(C)c2c(C)nc3ccc(C(=O)N4CCN(C(=O)c5ccco5)CC4)cn23)cc1	.	.	-7.0	.	.
O=C1C2C3C=CC(CC3)C2C(=O)N1c1ccccc1 (stereo unspecified)	7.5	2.6	-4.2	-15.8	.
CC1(C)C(CSc2nc3ccccc3[nH]2)C1(Cl)Cl (stereo unspecified)	7.1	-4.9	19.1	7.7	.
COc1cccc(C(C(=O)Nc2ccc(F)cc2)N(C(=O)Cn2nnc3ccccc32)C2CC2)c1 (stereo unspecified)	-3.8	32.8*	-8.5	26.9	37.3*
O=C(O)/C(=C\c1ccc(F)cc1)c1ccc(-c2ccccc2)cc1	2.2	13.0*	7.8	-28.8	11.8
Cc1nnsc1S(=O)c1ccc(Cl)c(Cl)c1 (stereo unspecified)	-7.6	-3.3	-4.4	34.4	.
O=C(O)c1[nH]c2ccccc2c1C(c1cc(Br)ccc1O)c1c(C(=O)O)[nH]c2ccccc12	3.1	13.6*	2.8	17.8	14.7*
O=S(=O)(c1ccccc1)N1N=C(c2ccccc2)CC1c1ccccc1F (stereo unspecified)	10.4	-0.1	-4.9	53.0*	.
C[C@@]12C(=O)N(c3cccc(F)c3)C(=O)N1[C@H](c1ccc(F)cc1)[C@@H]1C(=O)N(C3CCCCC3)C(=O)[C@@H]12	-4.8	13.5*	.	1.1	5.8
O=C(C1CCCN(c2ncnc3c2nc2n3CCCCC2)C1)N1CCN(c2cccc(Cl)c2)CC1 (stereo unspecified)	-2.5	3.9	0.3	17.8	.
Cc1ccc(C2C3=C(CC(C)(C)CC3=O)Nc3onc(C)c32)cc1 (stereo unspecified)	-8.7	14.9*	6.6	-6.4	-3.5
CC1CCC(=C(C#N)C(=O)Nc2cccc(Cl)c2)CC1 (stereo unspecified)	-5.6	4.3	6.4	11.3	.
COc1ccc(S(=O)(=O)NC2CCN(C#N)CC2)cc1	.	.	7.2	.	.
O=C(COC(=O)CCc1c[nH]c2ccccc12)NC(c1ccccc1)c1ccccc1	-7.2	13.1*	6.2	17.7	0.8
Cc1cccc(N2CCN(C(=O)c3cc(=O)[nH]c4ccccc34)CC2)c1C	8.7	41.3*	-2.8	18.1	55.1*
O=C(COC(=O)CCc1c[nH]c2ccccc12)Nc1ccccc1	.	.	-4.0	.	.
COc1ccccc1CCNC(=O)C(=O)NCC1OCCN1S(=O)(=O)c1ccc2c(c1)OCCO2 (stereo unspecified)	4.5	12.9*	-2.4	-3.0	-1.1
O=C(Oc1ccc(Cl)cc1N1C(=O)CCC1=O)c1ccco1	2.8	15.1*	-1.4	-0.6	18.1*
O=C1/C(=C/c2cccc(Cl)c2)SC(=S)N1CCC(=O)N1CCCCC1CCO (stereo unspecified)	-2.7	13.9*	11.3	-11.5	2.8
Cc1cc(=O)oc2cc(OC(=O)c3ccco3)ccc12	2.5	28.9*	3.7	-14.5	70.0*
Cc1ccc(N(C(=O)c2ccco2)C(C(=O)NC2CCCC2)c2cccnc2)cc1C (stereo unspecified)	-1.3	3.6	8.7	-14.9	.
SMILES	BJeLR lethal	SARS 3CLpro inh-1	PrPC TRFRET	DUSP3 inh	SARS 3CLpro inh-2
O=C(Cc1ccc(Cl)c(Cl)c1)N/N=C/c1cccnc1	0.2	-4.6	-2.2	57.1*	.
CCc1ccc(NC(=S)NC(=O)c2c(-c3ccccc3Cl)noc2C)cc1	10.5	2.0	3.0	4.8	.
COc1ccc(S(=O)(=O)c2c(O)c3ccc(C(=O)Nc4cccc(F)c4)cc3[nH]c2=O)cc1	0.9	12.8*	-1.5	-7.2	5.3
COc1ccc(N2C[C@@]3(O)CC[C@@H](O)[C@@H](OC)[C@@H]3[C@@](C)(O)[C@@H]2CC=C(C)C)cc1	.	.	-3.9	.	.
CC(=O)N(c1ccc(C(F)(F)F)cc1)S(=O)(=O)c1ccc(N2C(=O)CCC2=O)cc1	11.1	12.6*	2.9	0.3	1.1
COc1cc(/C=C(\C#N)C(=O)Nc2cccc(C(=O)O)c2)ccc1OCc1ccc(C)cc1	-20.1	4.7	-2.0	21.5	.
Cc1cc2c(cc1C)C(c1ccccc1F)CC(=O)N2 (stereo unspecified)	-2.4	12.6*	-0.2	0.1	-1.9
COc1ccc2c(c1)C(C)=CC(C)(C)N2S(=O)(=O)c1ccc(NC(C)=O)cc1	46.6	3.2	8.8	-14.6	.
CN(C)c1ncnc2c1ccn2C1OC(CO)C(O)C1O (stereo unspecified)	.	.	2.0	.	.
Cc1nc(N2CCC(C)CC2)c2c(C)c(C(=O)Nc3ccc4c(c3)OCCO4)sc2n1	-7.3	14.2*	5.7	5.3	2.7
COc1ccc(-c2ncn(CCc3ccccc3OC)c2CC(C)C)cc1	.	.	7.9	.	.
COCCNC(=O)C1(C)CCN(C(=O)c2ccc(C(F)(F)F)nc2C)C1 (stereo unspecified)	.	.	4.5	.	.
COc1ccc(S(=O)(=O)N2CCOC2CNC(=O)C(=O)NCCN(C)C)cc1 (stereo unspecified)	2.0	12.6*	0.9	-3.0	-2.8
COc1ccc(NC(=O)NNC(=O)c2ccc3ccccc3c2O)c(OC)c1	-4.3	-0.6	8.9	36.6	.
COc1ccccc1-n1c(C)c(C(=O)O)c2cc(OC)c3ccccc3c21	-9.1	13.7*	-3.5	-23.8	9.8
O=C(N/C(=C\c1ccc(Br)cc1)C(=O)N1CCOCC1)c1ccc([N+](=O)[O-])cc1	-8.2	1.4	-25.9	-9.5	.
Cc1cc(C)cc(NS(=O)(=O)c2ccc3[nH]cc(C(=O)N4CCc5ccccc54)c(=O)c3c2)c1	7.3	13.9*	-1.0	-1.6	-1.7
CC(C)(C)OC(=O)[C@H](Cc1ccccc1)NC(=O)c1nc[nH]c1C(=O)N[C@@H](Cc1ccccc1)C(=O)OC(C)(C)C	3.2	.	12.2	-0.3	.
Nc1ncc(Br)cc1S(=O)(=O)Nc1cc(C(F)(F)F)cc(C(F)(F)F)c1	11.4	22.6*	24.4	14.0	15.2*
CCc1nc2ccc(C(=O)NCCc3c[nH]c4ccccc34)cn2c1N(C)Cc1ccc(N(C)C)cc1	.	.	0.6	.	.
COc1ccc(Nc2nc(-c3cccs3)nc3ccccc23)cc1S(=O)(=O)N1CCOCC1	11.6	.	17.1	.	.
CC(C)(C)OC(=O)[C@H](Cc1ccccc1)NC(=O)c1[nH]cnc1C(=O)N[C@@H](Cc1ccccc1)C(=O)OCc1ccccc1	6.1	12.7*	11.5	20.5	4.8
COc1cc(NC(=O)c2cc(Cl)nnc2Cl)cc(OC)c1OC	11.0	22.2*	-11.2	20.4	6.2
NC(=O)c1c(Br)n(C2OC(CO)C(O)C2O)c2ncnc(N)c12 (stereo unspecified)	.	.	0.3	.	.
COC(=O)c1ccccc1NC(=O)c1ccc2c(c1)OCCCO2	3.1	12.4*	-4.1	9.7	-1.8
